# Results reported in PubChem BioAssay AID1851 (National Center for Advancing Translational Sciences (NCATS), 2009).
# About 5,100 (32%) of roughly 16,000 compounds were called active. Inconclusive results (about 25%) are left out. The list shows a part of the results. Unmarked numbers belong to inactive results. The call rests on the fitted dose curve; in most records, active means well fitted curve in the direction sought with a large enough effect; inconclusive means small, poorly fitted or top-dose-only effect, or effect the other way; inactive means no such curve, though single readings can be large or run the other way.
# Target: Cytochrome P450 3A4 (Homo sapiens) (UniProt P08684)
# Test: Cytochrome panel assay with activity outcomes
# Conditions: recombinant CYP, pro-luciferin dealkylation, luminescence, p450-cyp3a4; series mostly up to 57.1 µM; activity, negative = inhibition: at the top concentration
# On the % scale 0 is the no-effect control and ±100 the full control effect.
# Chain of Cytochrome P450 3A4 (Homo sapiens) (P08684 whole entry, looked up): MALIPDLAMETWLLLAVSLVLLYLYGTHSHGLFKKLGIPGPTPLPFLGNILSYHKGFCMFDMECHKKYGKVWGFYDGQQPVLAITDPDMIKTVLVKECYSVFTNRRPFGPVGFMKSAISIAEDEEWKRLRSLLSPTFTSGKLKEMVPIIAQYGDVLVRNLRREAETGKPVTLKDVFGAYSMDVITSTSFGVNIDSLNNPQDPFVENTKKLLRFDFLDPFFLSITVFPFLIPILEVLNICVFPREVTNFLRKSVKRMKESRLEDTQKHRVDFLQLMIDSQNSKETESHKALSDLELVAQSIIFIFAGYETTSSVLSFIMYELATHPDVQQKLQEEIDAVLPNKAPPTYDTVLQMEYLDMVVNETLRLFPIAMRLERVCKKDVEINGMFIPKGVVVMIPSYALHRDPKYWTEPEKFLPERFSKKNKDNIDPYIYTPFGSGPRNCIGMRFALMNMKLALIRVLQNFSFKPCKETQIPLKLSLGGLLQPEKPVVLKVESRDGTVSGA
SMILES,"activity, negative = inhibition",AC50
CCc1ccc(OCC(=O)NNC(=O)CSc2ncnc3sc(C)c(C)c23)cc1,1.75% [at 0.457 µM],–
NS(=O)(=O)c1ccc(N=Nc2c[nH]c(=O)c(O)c2)cc1,-19.5% [at 11.4 µM],–
COC(=O)[C@@]1(Cc2ccc(F)cc2)[C@H]2c3cc(C(=O)N(C)C)n(Cc4c(CO)[nH]cc(C)c4=O)c3C[C@H]2CN1C(=O)c1ccccc1,–,1.58 µM (active)
O=C1C2[C@@H](c3ccccc3)N[C@@H](c3ccccc3)C1[C@H](c1ccccc1)N[C@H]2c1ccccc1,5.64% [at 11.4 µM],–
CCOC(=O)C(=CNc1cccc(C)c1C)C(=O)OCC,–,15.8 µM (active)
O=C(Nc1ccccc1)N1CC2(CCN(C(=O)c3cnccn3)CC2)C1,0.638%,–
COc1ccccc1NC(=O)COC(=O)c1ccc(S(=O)(=O)NCc2ccco2)cc1,–,28.2 µM (active)
O=C1CC(N2CCOCC2)C(=O)N1c1cccc(Cl)c1 (configuration not stated),-3.01%,–
Clc1ccccc1C(Nc1cnccn1)Nc1cnccn1,-4.71% [at 11.4 µM],–
O=C(N/N=C/c1cc([N+](=O)[O-])ccc1N1CCNCC1)c1ccc([N+](=O)[O-])cc1,5.34%,–
COC(=O)c1[nH]c(C)c(/C(O)=C2\C(=O)C(=O)N(CCN(C)C)C2c2cccs2)c1C (configuration not stated),-29.9%,–
Cc1ccc(-c2nc3ncccn3c2NC(=O)C2CC2)cc1,-7.73%,–
Cc1ccc(S(=O)(=O)N[C@H](C(=O)N2CCC(C(=O)NCC(=O)O)CC2)C(C)C)cc1,-18.8%,–
O=C(O)CCCC[C@H]1CCSS1,19.8%,–
CC(=O)N1CCN(C)CC1,-10.7%,–
CN1CCN(c2ncc3nc(-c4cn(C)c5ccccc45)c(=O)n(-c4ccccc4)c3n2)CC1,–,25.1 µM (active)
O=S(=O)(c1ccccc1)N1CCC[C@@]2(CCN(C(c3ccccc3)c3ccccc3)C2)C1,–,3.16 µM (active)
COc1ccccc1CN1CCCC2(CCNCC2)C1,-16.5%,–
CCc1ccc(N2CC(C(=O)N/N=C/c3cccc([N+](=O)[O-])c3)CC2=O)cc1 (configuration not stated),-50%,–
Oc1c(CN2CCOCC2)cc(-c2ccccc2)cc1CN1CCOCC1,–,15.8 µM (active)
CCO[P@]1(=O)OC[C@@H]2O[C@H](n3cnc4c(N)ncnc43)[C@H](O)[C@@H]2O1,7.34% [at 11.4 µM],–
NC(=O)c1ccc(-c2ncc(-c3ccccc3)o2)cc1,-23.2%,–
CN(C)CC/C=C1\c2ccccc2CSc2ccccc21,–,inactive
CCNc1ncc2nc(-c3ccc(Cl)cc3)c(=O)n(Cc3cccc(OC)c3)c2n1,-5.08%,–
CS(=O)(=O)Nc1c(O)ccc2c1CCC[C@H]2C1=NCCN1,-4.57%,–
CNc1c2c(nn1C)CCCC2,2.07%,–

SMILES,"activity, negative = inhibition",AC50
Oc1c(Cl)cc(CN(Cc2cc(Cl)c(O)c(Cl)c2)C2CCCCC2)cc1Cl,-4.66% [at 11.4 µM],–
CN(C)S(=O)(=O)Oc1ccccc1C(=O)Nc1cccc(C(F)(F)F)c1,–,11.2 µM (active)
Cc1nc2cnc(N(C)C)nc2n(CCC#N)c1=O,–,inactive
COc1ccc2c(c1)-c1c(sn(-c3ccc(OC)c(OC)c3)c1=S)C(C)(C)N2,-15.9% [at 2.29 µM],–
COc1cnc(-c2ccccc2)nc1Oc1cccc(C)c1,-66.9%,–
CC(C)c1ccc(OCc2ccc(C(=O)N3CCN(c4ccccn4)CC3)cc2)cc1,-15.4%,–
C/C(CCN1CCCCc2nc(C)c(C)cc21)=N\O[C@@H](C)c1cc(-c2c(C)cc(C)cc2C)no1,–,3.98 µM (active)
O=C(Nc1nnc(-c2ccc(Cl)cc2)o1)Nc1ccccc1Cl,-3.31% [at 2.29 µM],–
O[C@H](C[C@@H]1CCCCN1)c1ccc2c(c1)oc1ccccc12,-5% [at 11.4 µM],–
N#C[C@H](Cc1ccc(O)cc1)c1ccc(O)cc1,–,12.6 µM (active)
O=C(CCC(=O)OCc1ccc(C(=O)Oc2ccccc2)cc1)Nc1cccc2ccccc12,-4.93%,–
Cc1ccc(-n2nc3c(c2NC(=O)c2cccs2)CSC3)cc1,–,12.6 µM (active)
COc1cccc(-c2nccc(NCc3cccnc3)n2)c1,–,1.26 µM (active)
CCOc1ccc(/C(O)=C2/C(=O)C(=O)N(CCOCCO)C2c2cccnc2)cc1 (configuration not stated),-16%,–
Cc1noc(C)c1C(=O)OCC(=O)NC(c1ccccc1)c1ccccc1,-8.57% [at 2.29 µM],–
c1ccc(CCNc2nnnn2-c2ccccc2)cc1,-3.75% [at 2.29 µM],–
C=CC[C@@H]1C=C[C@H](O/N=C(\C)CCN2CCCc3nc(C)c(C)cc32)[C@H](CO)O1,–,2.51 µM (active)
CNc1nc(-c2ccoc2)nc2ccccc12,–,15.8 µM (active)
O=C(NC(=S)Nc1ccc(Br)cn1)c1cncc(Br)c1,-24.4% [at 2.29 µM],–
COc1ccc(C[C@@](C)(N)C(=O)O)cc1OC,-53.3% [at 25.6 µM],–
Cc1cnc(CNc2nc(-c3ccc(N(C)C)cc3)nc3ccccc23)cn1,–,5.01 µM (active)
CC(=O)c1c(N2CCC(C(N)=O)CC2)nc(=S)n(-c2ccccc2)c1C,28.2% [at 2.29 µM],–
N#Cc1cccc(-c2ccc3ncnc(N4CCNCC4)c3c2)c1,–,20 µM (active)
Cc1ccc(C2=NN(S(C)(=O)=O)C(c3cccs3)C2)cc1 (configuration not stated),-2.01% [at 2.29 µM],–
COc1cccc(NC(=S)NNC(=O)C(C)n2nc(C)c([N+](=O)[O-])c2C)c1 (configuration not stated),-29.4% [at 2.29 µM],–
Nc1ccc(S(=O)(=O)NCc2nccs2)cc1,-10.4% [at 11.4 µM],–

SMILES,"activity, negative = inhibition",AC50
CS(=O)(=O)N1CCC2(CCN(c3cccc(-c4ccccc4)c3)CC2)CC1,-21.2%,–
CCOC(=O)CCCN,-12.7% [at 11.4 µM],–
Nc1nc(Br)c2ccccc2c1-c1ccc(F)cc1,–,14.1 µM (active)
Cn1nc(C(F)(F)F)c(C(=O)Nc2ccc(F)cc2F)c1Sc1ccc(C(F)(F)F)cc1,–,12.6 µM (active)
COc1cccc(-c2cc(C(=O)N/N=C/c3ccc(OC)c(COC(C)=O)c3)c3ccccc3n2)c1,–,1.78 µM (active)
COc1ccc(S(=O)(=O)NC2(C(F)(F)F)N=C3SCCN3C2=O)cc1 (configuration not stated),-11.2%,–
CCCCNC(=O)CCn1c(=S)[nH]c2cc3c(cc2c1=O)OCO3,–,3.98 µM (active)
N#CCCn1c(=O)c(-c2cccc(C#N)c2)nc2cnc(Oc3cccc(Cl)c3)nc21,12.9%,–
CCn1c(-c2nonc2NC(=O)c2ccccc2)nc2ccccc21,–,3.16 µM (active)
Nc1ccc(C(=O)NCC(=O)O)cc1,-3.58% [at 25.6 µM],–
CCOc1ccc(C(C)=O)cc1N1C(=O)C2C3C=CC(C3=C(C)C)C2C1=O (configuration not stated),–,11.2 µM (active)
COCCn1c(=O)c(-c2ccc(Cl)cc2)nc2cnc(N(C)C)nc21,1.83%,–
CNc1oc(C)nc1S(=O)(=O)c1ccc(C)cc1,-16.1%,–
Cc1ccc(-n2c3c(c(=O)[nH]c2=O)C(NS(=O)(=O)c2ccc(C)cc2)(C(F)(F)F)C(=O)N3)cc1 (configuration not stated),-13.8%,–
CN(C)c1ccc(-c2nc(NCc3cccnc3)c3ccccc3n2)cc1,–,2 µM (active)
CCC[C@@H]1C[C@@]1(CCC)C(NC(=O)c1ccco1)c1ccc(Cl)cc1 (some centres not stated),–,12.6 µM (active)
Cc1cnc(CNc2cc(-c3ccoc3)ncn2)cn1,-21.4%,–
Cc1c(C(=O)Nc2ccc(OCc3ccccc3)cc2)cccc1[N+](=O)[O-],15.6%,–
CCNc1ncc2nc(-c3cn(C)c4ccccc34)c(=O)n(Cc3cccc(OC)c3)c2n1,–,3.98 µM (active)
CCN(CC)CC[n+]1ccc2c(C)c3[nH]c4ccc(O)cc4c3c(C)c2c1,-18.3% [at 11.4 µM],–
Cc1c(C)n(C)c2ccc(C(=O)Nc3cccc4ccccc34)cc12,–,14.1 µM (active)
Cc1ccc(Cl)cc1N1CCN(S(=O)(=O)c2ccc3c(c2)OCCO3)CC1,-22.3%,–
COc1ccc(COC(=O)N/N=C(\C)CC(=O)Nc2c(C)cc(C)cc2C)cc1,–,1.78 µM (active)
Cc1ccc(C(=O)N2CCN(C3c4cccc5cccc(c45)C3NS(=O)(=O)c3ccccc3)CC2)cc1 (configuration not stated),–,0.0355 µM (active)
CN(C)CCN(c1ccccn1)c1ccccn1,-13.9% [at 11.4 µM],–
FC(F)(F)c1ccccc1-c1ccc2ncnc(NCc3cccnc3)c2c1,–,1.58 µM (active)

SMILES,"activity, negative = inhibition",AC50
CC(=O)OC[C@H]1O[C@@H](ON=C(C)C)[C@H](OC(C)=O)[C@@H](OC(C)=O)[C@H]1OC(C)=O,-17.9% [at 11.4 µM],–
O=C(Nc1ccccc1)C(Cc1ccccc1)NC(=O)C12CC3CC(CC(C3)C1)C2 (configuration not stated),-5.95%,–
Cc1cccc(OC(=O)CN2C(=O)C3C4CCC(C4)C3C2=O)c1C (configuration not stated),–,14.1 µM (active)
O=[N+]([O-])c1ccc(C2CCCC/C2=N\OCc2cccc(F)c2)c([N+](=O)[O-])c1 (configuration not stated),–,14.1 µM (active)
COc1ccc2nc(/N=C\N(C)C)sc2c1,-29.5%,–
O=C(O)CCc1ccc(-c2ccccc2)[nH]1,-13.2% [at 11.4 µM],–
N#Cc1cccc(C(c2nnnn2C2CCCC2)N2CCCCCC2)c1 (configuration not stated),–,5.01 µM (active)
COc1ccc(C(=O)NN)cc1COc1ccc(Br)cc1,–,1.26 µM (active)
Cc1[nH]nc(-c2ccc(OCc3cnn(-c4ccccc4)c3)cc2O)c1Oc1ccc(F)cc1,–,14.1 µM (active)
COc1ccccc1-c1cc(NCc2cccnc2)ncn1,–,5.01 µM (active)
CCOc1[nH]n(-c2ccc(Cl)cc2)c(=O)c1C=Nc1ccc(O)cc1,-15.4%,–
O=C(N/C(=C/c1cccs1)c1nc2ccccc2[nH]1)c1ccccc1,–,14.1 µM (active)
Cc1c(NC(=O)CSc2nnc3c4ccccc4n(CCc4ccccc4)c3n2)c(=O)n(-c2ccccc2)n1C,–,10 µM (active)
COc1ccc(NC(=S)Nc2ccccc2)cc1,-19.5% [at 11.4 µM],–
COCCNC(=O)c1cc(-c2cccc(OC)c2)on1,-4.56%,–
O=C(c1ccco1)N1CCC2(CC1)CN(c1cccc(-c3ccccc3)c1)C2,-14.6%,–
COc1cc2c(cc1OC)C(C(=O)Nc1ccc3c(c1)OCCO3)C(c1cccnc1)N(C)C2=O (configuration not stated),–,28.2 µM (active)
CC(C)C(NC(=O)OCc1ccccc1)C(=O)O (configuration not stated),–,inactive
Cc1cccc(OCCn2c(-c3ccco3)nc3ccccc32)c1,–,10 µM (active)
O=C(CCS(=O)(=O)c1cccc2nsnc12)NC1CCCCC1,–,5.01 µM (active)
C[C@@H](C(=O)NCc1cccc2ccccc12)[C@H]1C[C@]1(C)[C@H](NC(=O)OCc1ccccc1)c1ccccc1,–,0.398 µM (active)
CCn1cc(C(=O)NCC(=O)OC)c2cc(OC)c(OC)cc2c1=O,-18.8%,–
CC1(C)CC(=O)C2=C(C1)N(c1ccc(F)cc1)C(N)=C(C#N)C2c1cccs1 (configuration not stated),–,1 µM (active)
O=c1[nH]n(-c2cccc(Cl)c2)c2ncccc12,-16.8%,–
